TDP1 cell noCPT: qHTS for Inhibitors of human tyrosyl-DNA phosphodiesterase 1 (TDP1): qHTS in cells in absence of CPT | AID 686978, 2013 | 15% of 420,000 active | Potency, µM (highest dose often 46.2 µM), inactives show top-dose activity change, negative = growth inhibition, most hits filed as inhibitors | DT40 Tdp1-/- hTDP1 cells, no CPT, ATP luminescence, 48 h; further: potency means the concentration at half of the fitted maximal effect; nearly all actives have a fitted effect of over 55% in size
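Growth kinetics read by CellTiter-Glo luminescence after ≥48 hr at 37 °C. Cells: DT40 Tdp1-/- stably carrying human TDP1, 400 per well, compound exposure in the absence of CPT (DMSO vehicle).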
HT1080 IDH1KD tx: kills HT-1080 cells with IDH1 knockdown; HT-1080 IDH1 knockdown viability, ATP luminescence, 48 h; Potency, µM (highest dose often 46.1 µM), without a hit: at the highest dose activity, negative = toxicity, usual class: cytotoxic; 2% of 360,000 active; AID 686971;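 further: potency means the concentration at half of the fitted maximal effect; 0% = DMSO wells and -100% = cell-free medium wells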
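In this qHTS, HT-1080 cells depleted of IDH1 are exposed for 48 h at 37 °C to compound titrations. Toxicity is scored from CellTiter-Glo luminescence, with DMSO as full viability and medium alone as none.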
HT1080NT lethal: kills 2HG-producing HT-1080-NT fibrosarcoma cells. Potency, µM (series often up to 46.1 µM), without a hit: at the top dose activity, negative = less viability, actives largely listed as cytotoxic. AID 686970. 1.6% of 360,000 active. HT-1080-NT fibrosarcoma viability, CellTiter-Glo ATP luminescence, 48 h;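 further: NT is the 2HG producing partner of a matched IDH1 knockdown line; potency means the concentration at half of the fitted maximal effect; 0% = DMSO-treated cells and -100% = media-only wells without cells; nearly all actives have a fitted effect of over 55% in size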
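Read-out is CellTiter-Glo luminescence after 10 minutes at room temperature, following 48 hours' compound treatment of HT-1080-NT cells (750 cells/well, RPMI, 5% FBS, 37 degrees C).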
ELG1 DNA repair: inhibitors of ELG1-dependent DNA repair in HEK293T cells; HEK293T ELG1-luciferase reporter, luminescence, 16 h; DNA damage induced by 5-fluorouridine; Potency, µM (doses to about 46.1 µM), for the others: at the top dose activity change, negative = inhibition, actives largely listed as inhibitors; 2.3% of 330,000 active; AID 504467; further: potency means the concentration at half of the fitted maximal effect; nearly all actives have a fitted effect of over 55% in size
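5-Fluorouridine DNA damage + compound/DMSO, 2,000 cells/well, 16 h, 37 °C/5% CO2. ONE-Glo, 30 min RT, luminescence. Readout = decrease in reporter signal.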
IL1B secr inh: blocks inflammasome-driven IL-1 beta release | activity change, % at 57.5 µM | 4.7% of 360,000 active | AID 743279 | THP-1 LPS/ATP IL-1B secretion, AlphaLISA, 16 h; hits give low values; in the data active means activity change below about -50%; inconclusive means mostly about -30% to -49%
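THP-1 cells pretreated 1 hr with compounds (up to 57.5 uM final), then stimulated with LPS (250 ng/mL final) plus ATP (1.25 mM final); secreted IL-1B measured by AlphaLISA after 16 hr, decreased signal indicating inhibition.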
DT40 TDP1 CPT: DT40-hTDP1 cell growth loss with CPT; chicken DT40 Tdp1-/-;hTDP1 cells + 20 nM CPT, ATP luminescence, 48 h; Potency, µM (doses to about 46.2 µM), for inactives: top-dose activity change, negative = growth inhibition, hits mostly inhibitors; 12% of 420,000 active; further: potency means the concentration at half of the fitted maximal effect; nearly all actives have a fitted effect of over 55% in size
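Chicken DT40 Tdp1-/- cells stably complemented with human TDP1 were seeded at 400 cells/well in medium containing 20 nM camptothecin, exposed to pin-transferred compounds, and grown at 37 °C for at least 48 hr. Viability was read as ATP luminescence.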
* = called active by the depositor; ? = inconclusive; nt = not tested or not shown; ! = not confirmed by another sample; [ ] = another dose, or the depositor's remark. This is a sample that favours compounds with a hit; in the whole collection about 19% have one here. Unless noted, the call rests on the fitted dose curve; in most records, active means well fitted curve in the direction sought with a large enough effect; inconclusive means small, poorly fitted or top-dose-only effect, or another doubt; inactive means no such curve, though single readings can be large; an effect the other way counts as inactive or inconclusive. Unless noted, on the % scale 0 is the no-effect control and ±100 the full control effect.

SMILES	TDP1 cell noCPT	HT1080 IDH1KD tx	HT1080NT lethal	ELG1 DNA repair	IL1B secr inh	DT40 TDP1 CPT
Cc1ccc(NC(=O)Cn2c(=O)n(CCCCC(=O)NCCc3ccccc3)c(=O)c3ccccc32)c(C)c1	-24.4%	nt	nt	nt	nt	-19.6%
COc1cc2[nH]c(=S)nc(NC3CCCCCC3)c2cc1OC	?	?	?	?	-139.3*	?
Cc1cc(C)n(-c2nc3c(c(=O)[nH]c(=O)n3C)n2CC(O)COc2ccc(Cl)cc2Cl)n1 (centres undefined)	5.8µM*	?	?	-7.7%	116.4	6.51µM*
COc1ccc(OCCCCn2c(C3CC(=O)N(c4cccc(Cl)c4)C3)nc3ccccc32)cc1 (centres undefined)	5.8µM*	nt	nt	nt	nt	8.2µM*
Fc1ccccc1COc1ccc(Br)cc1CNCC1CCCO1 (centres undefined)	14.6µM*	-3.1%	-8.5%	-8.2%	?	?
Cc1cccc(N2C(=O)/C(=C/c3cccnc3)SC2=S)c1	-27.5%	-15.2%	-10.1%	-3.3%	-8.8	?
CCn1c(/C=C/Nc2ccccc2)[n+](CC)c2cc(Cl)c(Cl)cc21	3.26µM*	?	-16.8%	?	6.8	2.59µM*
Oc1ccc(Nc2nc(NCC3CCCO3)c3ccccc3n2)cc1 (centres undefined)	16.4µM*	?	20.6µM*	-9.4%	-96.0*	23.1µM*
O=c1/c(=C/c2ccccn2)sc2n1CN(c1ccccc1)CN=2	?	15.9%	-3.7%	5.2%	-16.6	-16.6%
COc1ccc(NC2CCCN(C(=O)CCCn3cncn3)C2)cc1OC (centres undefined)	6.9%	27.5%	25.3%	-0.7%	20.7	-13.4%
CCCCn1c(=NC(=O)C(C)(C)Oc2ccc(Cl)cc2)c(C(=O)OCC)cc2c(=O)n3ccccc3nc21	-15.2%	nt	nt	nt	nt	-2.0%
O=C(CSc1nncs1)Nc1ccc(N2CCCCC2)cc1	16.4µM*	-6.1%	6.2%	?	3.9	?
CCC(C)c1ccc(O[C@@H]2O[C@H](CO)[C@@H](O)[C@H](O)[C@H]2NC(C)=O)cc1 (some centres undefined)	4.6%[9.04 µM]	nt	nt	nt	nt	-5.3%[9.04 µM]
O=C(NCc1cccc(Br)c1)C1CC2Cn3c(nc4ccccc43)C2N1Cc1ccccc1 (centres undefined)	18.4µM*	-1.9%	15.0%	nt	-5.0	18.4µM*
Cc1ccc(C)c(-c2nnc(NC(=O)c3ccc4c(c3)OCCO4)o2)c1	8.2µM*	nt	nt	nt	nt	18.4µM*
Cc1ccc(C(=O)c2cnc3cc4c(cc3c2S(=O)(=O)c2ccccc2)OCCO4)cc1	23.1µM*	-26.8%	-24.2%	?	-79.0*	18.4µM*
Cc1ccc(N(CC(O)Cn2c3ccccc3c3ccccc32)S(=O)(=O)c2ccc(F)cc2)cc1 (centres undefined)	20.6µM*	nt	nt	nt	nt	?
Cc1ccc(-n2cc(-c3ccccc3)c3c(N4CCC(C)CC4)ncnc32)cc1Cl	-11.6%	nt	nt	nt	nt	1.2%
CCCn1nc(C(=O)NCC(C)(C)N2CCOCC2)c2ccccc2c1=O	-15.4%	7.2%	10.9%	4.5%	5.2	-20.6%
O=C(OCc1cn([C@@H]2C[C@H](c3ccccc3)N(C(=O)C3CCCCC3)C[C@H]2O)nn1)c1ccccc1	?	16.6%	-2.5%	nt	-1.3	-16.2%
CC(C)N1CCc2c(sc(NC(=O)c3ccc(S(=O)(=O)N(C)CC4CCCO4)cc3)c2C(N)=O)C1 (centres undefined)	-17.8%	-0.3%	0.6%	-20.7%	-11.2	-24.5%
CN(C)S(=O)(=O)c1ccc(SCC(=O)Nc2cccc(S(=O)(=O)N3CCCC3)c2)nc1	?	0.0%	1.1%	nt	23.8	-19.6%
COc1ccc(/C=N/NC(=O)c2ccc(N3CCCC3=O)cc2)cc1	-7.0%	-16.7%	-11.8%	6.1%	-0.7	10.0%
Cc1cccc(NC(=O)C2CCN(S(=O)(=O)c3ccc4[nH]c5c(c4c3)CCCCC5)CC2)c1	?	nt	nt	nt	nt	20.6µM*
O=C(Nc1nnc(S(=O)(=O)N2CCN(c3ccc(F)cc3)CC2)s1)c1ccco1	?	5.6%	1.6%	18.9%	6.8	16.4µM*
SMILES	TDP1 cell noCPT	HT1080 IDH1KD tx	HT1080NT lethal	ELG1 DNA repair	IL1B secr inh	DT40 TDP1 CPT
CCC1C(=O)NCCN1Cc1ccc2c(c1)CN(Cc1cc(OC)ccc1OC)CCO2 (centres undefined)	?	nt	nt	nt	nt	-6.3%[9.04 µM]
CN(CC(=O)Nc1ccccc1Br)C(=O)c1cc2c(s1)CCCCC2	?	2.9%	1.4%	?	-1.9	?
COc1ccc(/C=N/Nc2cc(N(C)C)nc(N(C)C)n2)cc1	?	-25.7%	-24.3%	?	-74.9*	?
Cc1ccc(NC(=O)Cc2cc(C(=O)O)c3ccccc3n2)c(C)c1	20.6µM*	?	-23.2%	?	-6.0	14.6µM*
CCCCN=Cc1c(C)[nH]n(-c2ccccc2)c1=S	?	-2.0%	-0.7%	-3.4%	-5.2	-28.4%
CNc1ncnc2c1ncn2[C@H]1CN(Cc2cccs2)C[C@@H](CO)O1	1.0%	4.4%	6.3%	nt	25.5	1.4%
O=C(CSc1nnc(-c2ccc(Cl)cc2)o1)N1CCOCC1	?	4.5%	3.3%	?	5.3	-12.2%
CCCCC(=O)N1CC(=O)Nc2ccc(F)cc2C1c1ccc(F)cc1 (centres undefined)	?	0.5%	-1.2%	0.0%	-1.3	?
CCOC(=O)c1c(C)[nH]c(C)c1C(=O)CSc1nc2ccccc2c(=O)n1-c1ccc(Cl)cc1	18.4µM*	?	-9.7%	?	-7.3	16.4µM*
Cc1ccccc1NC(=O)/C(C#N)=C\c1cn(CC(=O)O)c2ccccc12	-7.7%	10.7%	14.5%	?	-12.0	2.9%
Cc1ccc(/C=C/c2onc(C)c2S(=O)(=O)N2CCC(C(=O)N3CCCCC3)CC2)cc1	?	-4.7%	-6.3%	?	?	?
COc1ccc(C(C#N)=C2C=CC(=NO)C=C2)cc1	10.3µM*	10.3µM*	14.6µM*	-15.8%	-100.9*	5.17µM*
COC(=O)c1ccc(NC(=O)C2CCN(C(=O)c3cc(OC)c(OC)c(OC)c3)CC2)cc1	?	15.5%	6.4%	-14.6%	16.9	?
COC(=O)c1c(/N=C/N(C)C)sc2c1CCN(c1ncc(C(F)(F)F)cc1Cl)C2	?	?	-22.0%	18.4µM*	22.7	1.1%
CCCCn1nc(NC(=O)CC)c2cc3cc(OC)ccc3nc21	?	6.9%	11.9%	-13.0%	10.9	?
